Hit rate of the full screen: of about 300,000 compounds, about 37,000 (12%) were called active. This excerpt belongs to a sample that is enriched for actives. A number with no mark means an inactive call. Rule as the data show it: active = max response mostly above about 13% (no sharp cut-off); inactive = mostly below about 14%.
experiment: Cycloheximide Counterscreen for Small Molecule Inhibitors of Shiga Toxin; settings: cell reporter, cycloheximide protein synthesis inhibition counterscreen; stronger effect = higher value; also: read at 38.3 µM for the half of the compounds with a filed dose; 0% is about no effect

Q: Which max response does the source give for O=C(NCc1ccncc1)C(=O)NCC1OCCN1S(=O)(=O)c1ccc(Br)cc1 (centres undefined) here?
A: -5.83%

Q: With COC(=O)C1=C(C)N(C)C(=O)NC1c1ccc([N+](=O)[O-])o1 (centres undefined) as the compound, how does the max response read?
A: -2.81%

Q: For Cc1ccc(S(=O)(=O)Nc2ccc3ncccc3c2)cc1, which max response is on record?
A: -2.27%

Q: For COc1ccc(CCNC(=O)CCc2cn(C)c3ccccc23)c(OC)c1, which max response is on record?
A: 0.538%

Q: With c1ccc(-c2cc(-c3ccccc3)[nH]n2)cc1 as the compound, how does the max response read?
A: 36.7% (active)

Q: For CCN1CCCC1CNC(=O)c1cc2cc(OC)c(OC)cc2[nH]1 (centres undefined), which max response is on record?
A: -3.29%

Q: Which max response does the source give for O=C(c1ccco1)N1CCN(C(=S)Nc2cc(F)cc(F)c2)CC1 here?
A: -0.627%

Q: Which max response does the source give for Cc1[nH]c2ccccc2c1C(=O)CSCC(=O)O here?
A: -0.861%

Q: For CC(=C1C(=O)c2ccccc2C1=O)N1CCN(c2ccccn2)CC1, which max response is on record?
A: 4.62%

Q: Which max response does the source give for CCS(=O)(=O)c1ccc(O)c(NC(=O)COc2ccc(Cl)cc2)c1 here?
A: -2.47%

Q: With N/C(=N\OC(=O)c1ccc([N+](=O)[O-])cc1)c1ccccn1 as the compound, how does the max response read?
A: 42.7% (active)

Q: With COc1ccc2c(c1)c1nc3n(c(=O)c1n2CC(=O)Nc1ccccc1)CCS3 as the compound, how does the max response read?
A: -2.14%

Q: With O=C(Nc1ccc(F)cc1)N1CCN(c2ccc(F)cc2)CC1 as the compound, how does the max response read?
A: 1.7%

Q: For O=C(CN1CCN(S(=O)(=O)c2cc(Cl)ccc2Cl)CC1)c1ccc(O)c(O)c1, which max response is on record?
A: 6.66%

Q: With O=C(NC(=O)c1cc(OCC(F)(F)F)ccc1OCC(F)(F)F)Nc1ccccc1 as the compound, how does the max response read?
A: 8.68% (active)

Q: With COc1cc(C2NC(=O)NC(c3ccccc3)=C2C(C)=O)c(Br)cc1OCC(N)=O (centres undefined) as the compound, how does the max response read?
A: -1.35%

Q: With Cc1ccnc(NS(=O)(=O)c2ccc(NC(=O)c3oc4ccc(F)cc4c3C)cc2)n1 as the compound, how does the max response read?
A: -2.51%

Q: Which max response does the source give for Cc1cnc(NC(=O)CSc2nnc(C)s2)s1 here?
A: 20.1%

Q: With O=C(CSc1nc(O)c(Cc2ccccc2)c(=O)[nH]1)Nc1nc2c(s1)CCCC2 as the compound, how does the max response read?
A: 28% (active)

Q: With CNC(=S)N/N=C/c1ccc(N2CCOCC2)s1 as the compound, how does the max response read?
A: 13.7%

Q: With N#Cc1c(-c2cccs2)nc(SCC(=O)c2ccc(Br)cc2)[nH]c1=O as the compound, how does the max response read?
A: 2.73%

Q: For O=C(Nc1c2c(nc3ccccc13)CCCC2)c1ccccc1Br, which max response is on record?
A: -2.17%

Q: Which max response does the source give for Cc1nc(N2CCOCC2)sc1C(=O)NN here?
A: -3.93%

Q: Which max response does the source give for Cc1c2cnn(CC(=O)NCc3ccccn3)c(=O)c2c(C)n1Cc1ccc(Cl)cc1 here?
A: -3.5%

— PubChem BioAssay AID2314 (National Center for Advancing Translational Sciences (NCATS), 2010)
